The whole screen tested about 290,000 compounds, of which about 27,000 (9.3%) were called active. Shown is part of a subset that was picked to be rich in actives. Unmarked numbers belong to inactive results. Rule as the data show it: active = inhibition mostly above about 28% (no sharp cut-off); inactive = mostly below about 43%.
Test: A qHTS for Small Molecule Inhibitors of Shiga Toxin; also: 0% is about no effect
Details: Vero cells, Shiga toxin protein synthesis inhibition reporter; at 38.7 µM, hits give high values

Row | Structure (SMILES) | inhibition
1 | Cc1ccc(N=Cc2c(O)cc(C)oc2=O)c(C)c1 | -1.09%
2 | Cc1cc(-c2ccc(C)c(S(=O)(=O)NC(C)Cc3ccco3)c2)on1 (stereo unspecified) | -1.68%
3 | CC(C)Cc1cc(C(=O)Nc2cc(Br)ccc2O)no1 | 85.5% (active)
4 | COc1ccc(CCNC(=O)CN(C)S(=O)(=O)c2ccc3nc(C)sc3c2)cc1OC | 16.5%
5 | COc1ccccc1C(=O)NNC(=O)c1ccc(NC(=O)c2ccccc2)cc1 | -13.9%
6 | CC(=O)Nc1ccc(N2C(=O)C3C4C=CC(CC4)C3C2=O)cc1 (stereo unspecified) | 11.7%
7 | CCCCN(CC)C(=O)C1CCCN(S(=O)(=O)c2cccc3nsnc23)C1 (stereo unspecified) | -4.85%
8 | Cc1ccc(N(CC(=O)Nc2cccc(N(C)S(C)(=O)=O)c2)S(C)(=O)=O)cc1 | -15.9%
9 | CC(=O)[C@@]12O[C@@H]1C[C@H]1[C@@H]3CC[C@H]4C[C@@H](O)CC[C@]4(C)[C@H]3CC[C@@]12C | 33.3%
10 | O=C(NCCCc1ccccc1)c1cc(COc2c(F)cccc2F)on1 | 78.1% (active)
11 | COc1cccc(C(=O)N2CCC(n3nccc3NC(=O)C3CCOC3)CC2)c1 (stereo unspecified) | -9.25%
12 | CC(OC(=O)c1ccc2ccccc2n1)C(=O)c1ccccc1 (stereo unspecified) | 86.7% (active)
13 | O=C(NNC(=O)C1CCCC1)c1ccc(F)cc1 | 10.8%
14 | CSCCC(NS(=O)(=O)c1ccccc1F)C(=O)N1CC=C(c2ccccc2)CC1 (stereo unspecified) | -9.3%
15 | C=C(C)COc1ccc(-c2ncncc2-c2ccc(OC)cc2)c(O)c1 | -1.7%
16 | COC(=O)c1ccc(NC(=O)CSc2nnc(CNc3ccc(OC)cc3)n2C)cc1 | 24.4%
17 | O=C(NCc1ccco1)C(=O)c1cn(CC(=O)N2CCCCCC2)c2ccccc12 | 27.2%
18 | Cc1ccc(OCCCn2c(=O)oc3ccccc32)cc1 | 52.4% (active)
19 | N#Cc1c(-c2ccccc2)c(-c2ccccc2)n[nH]c1=O | -6.49%
20 | CCOc1ccc(NC(=O)Nc2cc(C)on2)cc1 | 91.1% (active)
21 | C=C(C)C(=O)Nc1cccc(C(C)=O)c1 | -10.8%
22 | CC(C)(C)OC(=O)N/N=C/c1ccc(C(=O)O)cc1 | 51.6% (active)
23 | CCOC(=O)c1cc2cc(C)ccc2[nH]1 | 168% (active)

Row | Structure (SMILES) | inhibition
24 | C/C(=N/NC(=O)c1ccc(NC(=O)c2ccc(F)cc2)cc1)c1ccccc1 | 30%
25 | CC1CCN(C(=O)C2CCN(S(=O)(=O)N3CCC4(CC3)OCCO4)CC2)CC1 | -15.9%
26 | CC(=O)N1CC(=O)N(CC(=O)Nc2ccc(Br)cc2)C1=S | -1.67%
27 | O=S(=O)(Nc1ccc2[nH]ncc2c1)c1ccccc1Cl | -6.01%
28 | O=C(O)CN1CCN(C(c2ccccc2)c2ccccc2)CC1 | -10.2%
29 | CCCC(C)NC(=O)C1CCN(C(=O)C2CC(=O)N(c3ccc(C)cc3)C2)CC1 (stereo unspecified) | 9.21%
30 | O=C(COc1ccc(Cl)cc1Cl)NCCCNC(=O)c1cnccn1 | -3.62%
31 | CS(=O)(=O)N1CCN=C1SCc1ccc(F)cc1 | 9.38%
32 | CN(CC(=O)Nc1ccccc1C(F)(F)F)C(=O)Cc1ccccc1F | 16.3%
33 | O=C(COCc1cc(-c2ccc3c(c2)OCO3)on1)N1CCN(c2cccc(Cl)c2)CC1 | 4.57%
34 | COc1ccc(C(=O)NCCn2nc(C)cc2C)cc1OC1CCN(C(C)=O)CC1 | -11.5%
35 | COc1ccc(Cc2nc(-c3ccccn3)no2)cc1OC | 56.5% (active)
36 | COC(=O)c1c(C)[nH]c(C(=O)NCCc2ccc(S(N)(=O)=O)cc2)c1C | 2.99%
37 | O=c1c(-c2ccccc2)coc2cc(O)ccc12 | 93% (active)
38 | COc1ccc(C=Nc2cccc3ncccc23)cc1 | -17.4%
39 | Cc1cc(C(=O)OCC(=O)Nc2nnc(C(C)C)s2)c2ccccc2n1 | -2.62%
40 | O=C1CSc2ccc(S(=O)(=O)NCc3ccccc3)cc2N1 | -7.81%
41 | COc1cc(CCC(=O)N2CCN(c3ccccc3Cl)CC2)cc(OC)c1OC | -6.24%
42 | CN(CCc1ccccn1)C(=O)c1ccc(OC2CCN(CCc3ccccc3)CC2)cc1 | 24.5%
43 | O=C(Nc1ccc2c(c1)CCC2)c1cccc(S(=O)(=O)Nc2ccccc2Cl)c1 | 8.91%
44 | COc1ccc(-c2csc3ncnc(N4CCN(S(=O)(=O)c5ccccc5C#N)CC4)c23)cc1 | -3.69%
45 | CCOC(CNC(=O)C(=O)NCC(c1ccco1)N1CCN(c2ccc(OC)cc2)CC1)OCC (stereo unspecified) | 14.3%
46 | O=C(Nc1ccnn1C1CCN(C/C=C/c2ccc(F)cc2)CC1)C1CCCC1 | 12%

Reference: PubChem BioAssay AID2315 (National Center for Advancing Translational Sciences (NCATS), 2010)
